This is a sample that favours compounds with a hit; in the whole collection about 3.1% have one here.
Env fusion inh – blocks HIV Env-driven cell-cell fusion | HeLa-JRFL Env/CEM21 cell fusion, luciferase | inhibition, % at 12.3 µM | hit rate 1.1% among 360,000;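 active = mean replicate inhibition score of at least 50 and every replicate individually at or above 50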;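 also: 0% = plate neutral controls and 100% = maraviroc near 300 nM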
Statin myotox sup – suppressors of simvastatin-induced myotoxicity in C2C12 myotubes; ATP luminescence, 48 h; scaled: DMSO 0, geranylgeraniol control 100; rescue of ATP level, % at 7.49 µM; hit rate 0.78% among 330,000; AID 602340;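 active = mean ATP rescue above about 67%, or every replicate alone reaching that limit, limit read from the data, passing the limit was not always enough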;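 also: myotubes were challenged with 10 µM simvastatin during compound exposure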
miR122 inh – miR-122 inhibition in Huh7 cells; Huh7 miR-122 Renilla luciferase sensor, 48 h; neutral wells = 0, positive control = 100; activation (reporter increase), % at 12.5 µM; hit rate 0.3% among 340,000; AID 602342;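 active = mean replicate activation score at least 90 and every replicate individually at or above 90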;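 also: higher luciferase means less miR-122 activity so hits act as miR-122 inhibitors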
INS-1E GSIS act – GLuc luminescence reporter in INS-1E cells, primary screen for activators of glucose-dependent secretion of insulin | activation, % at 16.6 µM | AID 743287 | INS-1E GLuc reporter insulin secretion, 2-3 h | hit rate 0.61% among 370,000;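 active = lowest replicate activation of at least 40%, so every replicate reaches that level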;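 also: 0% = median of neutral control wells and 100% = median of IBMX positive control wells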
PAX8 reporter – inhibitors of PAX8 transcriptional activity in RMG-I cells; RMG-I TPO-luciferase reporter, SteadyGlo, 24 h; hit rate 1.2% among 360,000; inhibition, % at 12.6 µM;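 active = mean replicate inhibition at least 60% with every replicate also reaching 60%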;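 also: luciferase light reporting Pax8 driven TPO promoter activity; plate controls were median of neutral control wells for no effect and mitoxantrone controls for full effect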
EWS-Fli block – EWS/Fli transcriptional activity inhibition; A673 NR0B1-luciferase reporter, viability-normalised; inhibition, % at 12.6 µM; hit rate 0.67% among 350,000; AID 651661;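 active = mean inhibition of at least 50% after viability correction, with every replicate also passing that limit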;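 also: firefly luciferase signal divided by Alamar Blue viability fluorescence both relative to DMSO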
Starred values were filed as active, the others as inactive; · = no result shown; [ ] = dose if it differs, or a comment.

SMILES	Env fusion inh	Statin myotox sup	miR122 inh	INS-1E GSIS act	PAX8 reporter	EWS-Fli block
O=C(NC(=O)c1ccccc1)Nc1ccccn1	67.8*	-34.2	4.3	9.9	85.0*	·
COc1ccc(NC(=O)Nc2ccc3c(c2)CC(=O)N([C@H](C)CO)C[C@@H](C)[C@@H](CN(C)C(=O)Nc2ccc(F)cc2)O3)cc1	·	-9.5	4.6[16.7 µM]	-1.5	-2.7	1.1
CN(C)Cc1cn(CC[C@H]2CC[C@H](NC(=O)Nc3ccc4c(c3)OCO4)[C@@H](CO)O2)nn1	-11.4[16.7 µM]	-3.5	0.1[16.7 µM]	-3.5	-7.5	-18.2
COC(=O)CSc1nnc(-c2ccc(NS(=O)(=O)c3ccccc3)cc2)o1	·	-0.6	-1.3	·	·	·
O=C(Nc1cccc(S(=O)(=O)N2CCOCC2)c1)C1CCCCN1S(=O)(=O)c1ccccc1 (configuration not stated)	22.4	·	·	-6.5	12.5	3.5
C[C@@H]1CN([C@@H](C)CO)C(=O)Cc2cc(NC(=O)Nc3ccccc3)ccc2O[C@@H]1CN(C)C(=O)Nc1ccc(C(F)(F)F)cc1	13.9[16.7 µM]	-16.5	7.4[16.7 µM]	-11.5	-2.4	1.4
C/C=C/c1cnc2c(c1)C(=O)N([C@@H](C)CO)C[C@H](C)[C@H](CN(C)Cc1cccc(C(=O)O)c1)O2	·	6.8	-5.6[16.7 µM]	13.5	-14.3	-3.9
CN1CCN(C(=O)C[C@@H]2CC[C@@H]3[C@H](COC[C@H](O)CN3Cc3cccc(Cl)c3)O2)CC1	·	1.7	0.2[16.7 µM]	8.4	-2.7	3.3
CCN1C(=O)[C@H]2[C@H]3CN=C(SCC4CC4)N3[C@@](Cc3ccccc3)(C(=O)OC)[C@H]2C1=O	30.2	7.0	·	-4.2	9.5	-5.3
O=C(C[C@@H]1CC[C@H](NC(=O)CCN2CCCCC2)[C@H](CO)O1)Nc1ccc(-c2ccccc2)cc1	-6.1[16.7 µM]	-4.4	·	0.4	-7.2	0.5
CCNC(=O)c1cc2c(c(-c3cccc(-c4cccnc4)c3)n1)[C@@H](CCO)N(S(C)(=O)=O)C2	·	·	·	8.8	-20.7	11.8
CCC(=O)N[C@@H]1CC[C@H](CCn2cc(C3CC3)nn2)O[C@@H]1CO	5.3[16.7 µM]	-3.4	·	-9.1	-3.8	-3.0
Cc1ccc(Nc2nc(-c3cccnc3)nc3ccccc23)cc1	32.6	·	0.3	-5.6	29.0	58.3*
CC(C)NC(=O)N(C)C[C@@H]1Oc2ncc(-c3cc4ccccc4o3)cc2C(=O)N([C@H](C)CO)C[C@@H]1C	14.5[16.7 µM]	1.5	-8.3[16.7 µM]	-18.0	·	-15.5
CC(SCc1ccccc1)C(=O)Nc1ccccc1-c1ccccc1 (configuration not stated)	-7.8	·	·	-14.7	9.5	74.7*
COc1ccccc1NC(=O)N1CCCCN2[C@H](CO)[C@@H](c3ccc(C#CC4CCCC4)cc3)[C@@H]2C1	·	-2.0	-3.0[16.7 µM]	3.9	-0.4	-1.4
CS(=O)(=O)Nc1ccc2c(c1)[C@@H]1C[C@@H](CC(=O)NCc3ccc(Oc4ccccc4)cc3)O[C@H](CO)[C@@H]1O2	-19.0[16.7 µM]	-15.6	-3.2[16.7 µM]	-7.4	31.2	52.7*
Cc1cc(C(=O)N2CCN(C/C=C/c3ccccc3)CC2)no1	2.3	4.8	-3.5	·	·	·
N#Cc1ccccc1CSc1nc(N2CCCCC2)nc(N2CCCCC2)n1	·	117.4*	5.7	·	·	·
NCCCNc1nc(N)c([N+](=O)[O-])c(NC2CCCCC2)n1	-441.3	104.6*	·	10.5	77.9*	29.5
COc1ccc(-c2ccc3n(c2=O)C[C@@H]2[C@@H](CO)[C@H](C(=O)NC4CCC4)N(S(C)(=O)=O)[C@H]32)cc1	24.5[16.7 µM]	-18.0	·	8.6	·	-4.6
CCCCCn1c(C(C)NC(=O)CCC)nc2ccccc21 (configuration not stated)	74.5*	5.8	·	·	-1.8	-0.3
CS(=O)(=O)N(CC(=O)Nc1ccc(F)cc1F)C1CCCCC1	-160.2	-1.5	1.6	-4.5	2.0	9.1
C=CCN=C1NC(c2ccc(Cl)cc2)C(C(=O)OC)=C(C)N1C (configuration not stated)	55.1*	·	·	7.2	-1.2	-18.1
Cc1cc(OCCOCCNCc2ccccc2)ccc1C(C)C	93.2*	-15.2	-0.1	-28.4	17.9	25.5
SMILES	Env fusion inh	Statin myotox sup	miR122 inh	INS-1E GSIS act	PAX8 reporter	EWS-Fli block
C[C@H]1CN([C@@H](C)CO)S(=O)(=O)c2ccc(-c3ccc(F)cc3)cc2O[C@H]1CN(C)C	-6.1[16.7 µM]	-2.3	1.7[16.7 µM]	11.5	·	3.1
O=C(c1ccc(F)cc1)N1CC(=O)N2[C@H](C1)[C@H](c1ccc(/C=C/c3ccccc3)cc1)[C@@H]2CO	·	·	·	-19.4	68.8*	4.2
CCN(CC)c1ccc(/C=N/NC(=O)c2cccc(S(=O)(=O)Nc3ccccc3OC)c2)c(O)c1	1.2	·	·	7.5	74.2*	1.0
CC(C)(C)c1ccc(SC2=C[C@@]3(O)CC[C@@H](O)[C@@](Sc4ccc(C(C)(C)C)cc4)(C2=O)[C@H]3O)cc1	34.2	·	·	-32.0	85.0*	30.9
COCCNc1nc(Oc2ccc(C(N)=O)cc2)c2sccc2n1	8.7	2.7	-6.9	91.6*	-16.7	-6.6
CCOC(=O)C1=C(c2ccccc2)c2ccccc2N(S(=O)(=O)C(F)(F)F)C1C(=O)OCC (configuration not stated)	60.1*	9.4	-8.0	-15.9	-12.8	2.1
COc1cc2c(cc1OC)-c1cc(Nc3ccccc3Br)nc(=O)n1CC2	-4.9	18.2	-19.6	72.7*	23.3	22.8
Cc1ccc(N2CCN(C(=O)c3ccccc3Br)CC2)c(C)c1	·	80.6*	-1.4	-10.8	·	·
O=C(CC1Sc2ccccc2NC1=O)NNc1ccc(Cl)cc1Cl (configuration not stated)	·	34.2	0.5	·	22.4	-9.5
O=C(Cc1coc(-c2ccc(F)cc2)n1)Nc1ccccc1	·	106.1*	-8.0	·	·	·
CC(C)OCCCNc1ncnc2c1[nH]c1ccccc12	77.9*	-26.8	10.8	-25.3	·	·
O=C(C[C@@H]1CC[C@@H](NC(=O)CCN2CCCCC2)[C@H](CO)O1)NCc1ccc(Cl)c(Cl)c1	-9.6[16.7 µM]	-4.3	-3.4[16.7 µM]	7.9	1.1	-6.6
NC(=O)NCC#Cc1ccc2c(c1)[C@]1(C(=O)N2)[C@H](c2ccccc2OCCO)N2[C@H](c3ccccc3)[C@H](c3ccccc3)OC(=O)[C@H]2[C@@H]1C(=O)N1CCCCCCC1	-15.9[16.7 µM]	·	·	·	22.7	0.9
CO[C@@H]1CN(C)C(=O)c2ccc(NC(C)=O)cc2OC[C@H](C)N(C(=O)CN2CCOCC2)C[C@H]1C	·	-0.6	5.1[16.7 µM]	7.1	·	-0.5
O=C(C1CCCCC1)N1CC[C@@H]2[C@H](CO)Nc3ccc(Br)cc3[C@@H]21	·	13.4	8.5[16.7 µM]	-4.6	-2.9	-6.1
CC(=O)N1C[C@@H]2[C@H](c3ccccc31)[C@@H](CO)N2C(=O)Nc1ccc(F)cc1	·	-6.1	8.3[16.7 µM]	9.1	-10.0	1.7
CC(C)NC(=O)Nc1ccc2c(c1)CC(=O)N([C@@H](C)CO)C[C@H](C)[C@H](CN(C)C(=O)NC(C)C)O2	·	10.2	-3.7[16.7 µM]	13.6	-13.7	-2.8
CCN(CC)CCCNC(=S)N1CCN(c2nc(-c3ccc(F)cc3)cs2)CC1	20.0	-6.9	-3.4	35.5	33.9	61.1*
CN(C)C(=O)c1cccc(-c2ccccc2[C@H]2[C@@H](C#N)N(C(=O)C3CCCC3)[C@@H]2CO)c1	·	·	·	-3.5	·	21.1
Cc1ccc2[nH]cc(/C=C/c3cc[n+](C)cc3)c2c1	41.5	-101.5	·	5.6	78.4*	59.9*
CN(C)c1ncnc2sc(-c3ccccc3)cc12	18.0	-8.0	-8.3	40.4*	-40.6	-33.4
CC(C)CN(C(=O)c1ccc(S(=O)(=O)N2CCCC2)cc1)C1CCS(=O)(=O)C1 (configuration not stated)	·	5.2	-1.8	2.0	-6.9	-7.5

Bioassay records from PubChem BioAssay.
